Records with an inconclusive call do not appear. Activity calls are given as the source filed them. Rule for the calls, unless noted: active = hit-call score of the fitted dose curve at least 0.9, where 1 is the maximum; inactive = score below 0.9.
Tests used:
[1] = CCTE_Shafer_MEA_acute_burst_percentage_mean: CCTE's Neural Acute Assay for Percentage of Spikes in a Burst, Shafer Lab (AID 2284017)
How it was run: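 Primary rat cortical neurons on 48-well MEA plates, treated on DIV 13 or 15 at 0.03-40 uM. Spikes detected at 8x rms noise at 37C; percent change from 40-min baseline to 40-min post-dose recording, fitted versus DMSO.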

[2] = CCTE_Shafer_MEA_acute_burst_percentage_std: CCTE's Neural Acute Assay for Standard Deviation of Burst Percentage, Shafer Lab (AID 2284018);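 note: fitted in the negative direction so actives lower burst percentage SD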
How it was run: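 Value is percent change from baseline in the across-electrode SD of spikes-in-bursts percentage, wells with >/= 10 active electrodes. Acute 40-min exposure to 0.03-40 uM on DIV 13 or 15 rat cortical cultures, recorded at 37 C after 40-min baseline.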

[3] = CCTE_Shafer_MEA_acute_per_network_burst_spike_number_mean: CCTE's Neural Acute Assay for Average Number of Spikes in a Network Burst, Shafer Lab (AID 2284019)
How it was run: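 Percent change from baseline in mean spikes per network burst, spikes detected at 8x rms noise. Each compound at 0.03-40 uM in at least three wells of rat cortical cultures, recorded 40 min before and 40 min during exposure.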

[4] = CCTE_Shafer_MEA_acute_per_network_burst_spike_number_std: CCTE's Neural Acute Assay for Standard Deviation of Number of Spikes in a Network Burst, Shafer Lab (AID 2284020);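 note: fitted for decrease in spike-number SD versus DMSO so actives lower it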
How it was run: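 Endpoint: percent change from 40 min baseline in standard deviation of spikes per network burst, after 40 min compound exposure (0.03-40 uM, 37 C). Cortical rat neurons on MEA at DIV 13 or 15; spikes detected at 8x rms noise, 300-5000 Hz band-pass.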

[5] = CCTE_Shafer_MEA_acute_per_network_burst_electrodes_number_mean: CCTE's Neural Acute Assay for Mean Number of Electrodes in a Network Burst, Shafer Lab (AID 2284021);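 note: curves fitted for decreases only so hits reduce electrodes per burst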
How it was run: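 Rat primary cortical neurons on 16-electrode MEA wells were recorded 40 min at baseline on DIV 13 or 15, then 40 min after compound (0.03-40 uM), at 37 C. Value is percent change per well, fitted in loss direction versus DMSO.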

[6] = CCTE_Shafer_MEA_acute_network_burst_percentage: CCTE's Neural Acute Assay for Percentage of Network Bursts, Shafer Lab (AID 2284022);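 note: curves fitted for loss so actives lower network burst percentage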
How it was run: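 Primary rat cortical neurons on 16-electrode MEA wells, treated on DIV 13 or 15 with compound (0.03-40 uM); 40-min baseline and 40-min post-exposure recordings at 37 C. Value is percent change in spikes within network bursts versus baseline, DMSO negative control.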

[7] = CCTE_Shafer_MEA_acute_cross_correlation_area: CCTE's Neural Acute Assay for Area of Cross Correlation, Shafer Lab (AID 2284024);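 note: area under pooled inter-electrode spike cross-correlation near zero lag as percent change from own baseline; curves fitted for loss of cross-correlation area so actives lower synchrony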
How it was run: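 Primary rat cortical neurons on 48-well MEA plates (16 electrodes/well) were recorded 40 min at baseline on DIV 13 or 15, then 40 min with compound (0.03-40 uM) at 37 C; cross-correlation area expressed as percent change from baseline.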

[8] = CCTE_Shafer_MEA_acute_cross_correlation_HWHM: CCTE's Neural Acute Assay for Cross Correlation at Half Width at Half Maximum, Shafer Lab (AID 2284026);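 note: spontaneous network firing of rat primary cortical neurons on multiwell microelectrode arrays; percent change per well from pre-dose baseline in spike cross-correlogram half width; hits are a decrease in cross-correlogram half width relative to DMSO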
How it was run: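 Primary rat cortical neurons on 16-electrode MEA wells; 40-min baseline on DIV 13 or 15, then 40-min recording with compound (0.03-40 uM) at 37 C. HWHM of spike cross-correlogram expressed as percent change from baseline per well, DMSO reference.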

[9] = CCTE_Shafer_MEA_acute_synchrony_index: CCTE's Neural Acute Assay for Synchrony, Shafer Lab (AID 2284027);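 note: network synchrony index of spontaneous spiking in primary rat cortical neurons on MEAs; fitted for loss of signal so actives lower synchrony relative to DMSO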
How it was run: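 Acute exposure of rat primary cortical neurons (DIV 13 or 15) at 0.03-40 uM. Synchrony index, 40 min before vs after, as % change relative to DMSO control.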

[10] = target: Estrogen receptor (Homo sapiens) (UniProt P03372); assay: CCTE_Deisenroth_AIME_384WELL_LUC_Active: CCTE's 384-well Estrogen Receptor Transactivation Assay with AIME metabolic competence (ERTA luciferase; metabolism positive), Deisenroth Lab (AID 2284030; active = hit-call score of the fitted dose curve at least 0.9, where 1 is the maximum)
Sequence of Estrogen receptor (Homo sapiens) (P03372 whole entry, looked up): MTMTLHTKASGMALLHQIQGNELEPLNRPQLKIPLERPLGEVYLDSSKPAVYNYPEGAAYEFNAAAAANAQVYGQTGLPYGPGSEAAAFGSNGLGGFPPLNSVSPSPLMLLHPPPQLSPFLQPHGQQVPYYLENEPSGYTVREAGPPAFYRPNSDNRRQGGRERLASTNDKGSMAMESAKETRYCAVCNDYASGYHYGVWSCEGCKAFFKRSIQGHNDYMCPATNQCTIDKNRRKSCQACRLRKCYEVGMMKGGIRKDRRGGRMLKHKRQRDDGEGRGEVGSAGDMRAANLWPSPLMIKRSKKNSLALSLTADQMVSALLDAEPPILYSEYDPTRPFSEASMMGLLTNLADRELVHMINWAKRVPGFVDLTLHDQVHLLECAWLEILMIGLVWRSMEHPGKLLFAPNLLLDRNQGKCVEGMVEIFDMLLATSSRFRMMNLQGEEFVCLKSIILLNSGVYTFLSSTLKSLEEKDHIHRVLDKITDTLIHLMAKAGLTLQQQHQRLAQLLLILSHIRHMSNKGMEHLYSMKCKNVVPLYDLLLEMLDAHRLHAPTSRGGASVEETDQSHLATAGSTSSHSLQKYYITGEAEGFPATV
How it was run: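 Test chemicals (10-point series, 0.002 - 200 uM) were preincubated 2 hours with alginate-immobilized phenobarbital/beta-naphthoflavone-induced male Sprague Dawley rat liver S9; conditioned medium then went onto VM7Luc4E2 breast cells for 24 hour. Luciferase gain-of-signal fitted relative to 17beta-estradiol.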

[11] = target: Estrogen receptor (Homo sapiens) (UniProt P03372); assay: CCTE_Deisenroth_AIME_384WELL_LUC_Inactive: CCTE's 384-well Estrogen Receptor Transactivation Assay without AIME metabolic competence (ERTA luciferase; metabolism negative), Deisenroth Lab (AID 2284038; active = hit-call score of the fitted dose curve at least 0.9, where 1 is the maximum;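 note: VM7Luc4E2 breast cells given medium preincubated 2 h with S9-free microspheres; hits raise estrogen receptor luciferase signal so potencies reflect agonists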)
How it was run: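 Metabolism-negative mode: AIME lids stamped in alginate-water, no hepatic S9. 2 h chemical incubation → medium onto VM7Luc4E2 ERTA, 24 h. Readout luciferase luminescence; gain-of-signal fit vs 17beta-estradiol. Conc. 0.002 - 200 uM.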

[12] = CCTE_Deisenroth_AIME_384WELL_CTox_Inactive: Cytotoxicity Assessment (CTOX) in CCTE's 384-well Estrogen Receptor Transactivation Assay without AIME metabolic competence (metabolism negative), Deisenroth Lab (AID 2284039; active = hit-call score of the fitted dose curve at least 0.9, where 1 is the maximum;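 note: cell viability via live-cell protease substrate cleaved to fluorescent probe; cells exposed 24 h to medium preincubated 2 h with alginate-water beads without S9; loss of fluorescence signal means loss of viability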)
How it was run: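 VM7Luc4E2 cells, metabolism-negative arm: test chemicals (0.002–200 uM, 10 points) pre-incubated 2 h with alginate-water microspheres, then medium transferred to cells for 24 h. Viability read as protease-substrate cleavage to fluorescent probe; loss-of-signal, bidirectional fitting.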

[13] = target: Estrogen receptor (Homo sapiens) (UniProt P03372); assay: CCTE_Deisenroth_AIME_384WELL_LUC_Shift: CCTE's 384-well Estrogen Receptor Transactivation Assay with AIME metabolic competence data shift (ERTA luciferase; difference in metabolism positive and negative), Deisenroth Lab (AID 2284041);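 note: shift is response with S9 minus without S9 so positive means metabolism raised ER signal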
How it was run: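 Test chemicals (0.002–200 uM, 10-point) were pre-incubated 2 h with alginate microspheres containing phenobarbital/beta-naphthoflavone-induced male Sprague Dawley rat liver S9 or water, then medium was transferred to VM7Luc4E2 cells for 24 h luciferase readout; shift = S9-positive minus S9-negative normalized response.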

[14] = CCTE_Shafer_MEA_dev_firing_rate_mean: CCTE's Neural Network Formation Assay for Mean Firing Rate, Shafer Lab (AID 2284031)
How it was run: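 Extracellular spike frequency, AUC over DIV 5–12 recordings, in rat cortical neuron MEA cultures dosed from plating; loss direction vs DMSO.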

[15] = CCTE_Shafer_MEA_dev_active_electrodes_number: CCTE's Neural Network Formation Assay for Number of Active Electrodes, Shafer Lab (AID 2284040; active = hit-call score of the fitted dose curve at least 0.9, where 1 is the maximum)
How it was run: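 Developing rat cortical networks on MEAs, exposed DIV 0–12. Value is the AUC of active-electrode counts (≥5 spikes/min) from days 5, 7, 9, 12, relative to DMSO.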

[16] = CCTE_Shafer_MEA_dev_burst_rate: CCTE's Neural Network Formation Assay for Burst Rate, Shafer Lab (AID 2284042)
How it was run: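 Primary rat cortical neurons on PEI-coated 48-well MEA plates (laminin added with cells at plating) (16 electrodes/well), exposed from plating to day 12, dosing renewed at DIV 5 and 9. Burst rate averaged over active electrodes, recorded DIV 5, 7, 9, 12, summarized as AUC; loss versus DMSO.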

[17] = CCTE_Shafer_MEA_dev_bursting_electrodes_number: CCTE's Neural Network Formation Assay for Number of Bursting Electrodes, Shafer Lab (AID 2284043; active = hit-call score of the fitted dose curve at least 0.9, where 1 is the maximum)
How it was run: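 Number of electrodes reaching ≥1 burst every 2 min was recorded at DIV 5, 7, 9 and 12 and collapsed as trapezoidal area under the curve. Cultures were rat cortical neurons on MEA plates, dosed continuously from plating with medium and treatment refreshed on DIV 5 and 9.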

[18] = CCTE_Deisenroth_AIME_384WELL_CTox_Active: Cytotoxicity Assessment (CTOX) in CCTE's 384-well Estrogen Receptor Transactivation Assay with AIME metabolic competence (metabolism positive), Deisenroth Lab (AID 2284037; active = hit-call score of the fitted dose curve at least 0.9, where 1 is the maximum;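 note: chemicals first conditioned 2 h by alginate-bound induced rat liver S9 before cells; activity means signal loss indicating cell death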)
How it was run: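 Cytotoxicity in VM7Luc4E2 breast cells, 24 hour, measured as protease-substrate fluorescence loss, after 2-hour metabolic conditioning with induced rat hepatic S9 in alginate microspheres. Concentrations 0.002 - 200 uM, 10 points, bidirectional fitting.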

[19] = target: Estrogen receptor (Homo sapiens) (UniProt P03372); assay: CCTE_Deisenroth_AIME_96WELL_LUC_Active: CCTE's 96-well Estrogen Receptor Transactivation Assay with AIME metabolic competence (ERTA luciferase; metabolism positive), Deisenroth Lab (AID 2284023; active = hit-call score of the fitted dose curve at least 0.9, where 1 is the maximum)
How it was run: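 Metabolism-positive mode: induced rat hepatic S9 in alginate microspheres conditions test solutions (0.002 - 200 uM, 10 points) for 2 hours. VM7Luc4E2 ER luciferase reporter cells then exposed 24 h; positive-direction fit against 17beta-estradiol, n=4 typical.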

[20] = target: Estrogen receptor (Homo sapiens) (UniProt P03372); assay: CCTE_Deisenroth_AIME_96WELL_LUC_Inactive: CCTE's 96-well Estrogen Receptor Transactivation Assay without AIME metabolic competence (ERTA luciferase; metabolism negative), Deisenroth Lab (AID 2284025; active = hit-call score of the fitted dose curve at least 0.9, where 1 is the maximum)
How it was run: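 Metabolism-negative arm: chemicals (0.002–200 uM, 10 points) incubated 2 h with alginate-water microspheres, then medium moved onto VM7Luc4E2 cells for 24 h luciferase read-out. Positive direction vs 17beta-estradiol; n≥4 experiments.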

Measured: AC50

CCCCC(CC)COP(=O)(O)OCC(CC)CCCC (centres undefined)
inactive: [1] | [2] | [3] | [4] | [5] | [6] | [8] | [9]
active: [7] 8.23 nM

C(=C(c1ccccc1)c1ccccc1)c1ccccc1
active: [10] 4420 nM | [11] 9480 nM | [13] 869 nM
inactive: [12]

O=S(=O)(OCCOC(F)(F)F)C(F)(F)F
inactive: [14] | [15] | [16]

COC(=O)CCC(F)(F)C(F)(F)C(F)(F)C(F)(F)F
inactive: [14] | [16]

FC(F)(F)C(F)(F)C(F)(F)C(F)(F)C(F)(F)C(F)(F)CC1CO1 (centres undefined)
inactive: [14] | [16]

O=C(O)C(F)(F)C(F)(F)C(F)(F)F
inactive: [14] | [15] | [16] | [17]

O=S(=O)(OCC(F)F)C(F)(F)F
inactive: [14] | [15] | [16] | [17]

O=C(O)C(F)(F)C(F)(F)C(F)(F)C(F)(F)C(F)(F)C(F)(F)C(F)(F)C(F)(F)C(F)(F)C(F)F
inactive: [14] | [16]

CCCCCCOC(=O)c1ccccc1O
inactive: [1] | [2] | [3] | [4] | [5] | [6] | [7] | [8] | [9]

CC/C=C\CCOC(C)=O
inactive: [10] | [18] | [12] | [13]

OCCCC(F)(F)C(F)(F)C(F)(F)F
inactive: [14] | [15] | [16]

O=C(O)C=C(C(F)(F)F)C(F)(F)F
inactive: [14] | [15] | [16] | [17]

OCC(F)(F)C(F)(F)C(F)(F)C(F)F
inactive: [14] | [15] | [16]

C#C[C@]1(O)CC[C@H]2[C@@H]3CCc4cc(OC)ccc4[C@H]3CC[C@@]21C
active: [19] 0.1 nM | [20] 0.372 nM

OCC(F)(F)C(F)(F)C(F)(F)C(F)(F)C(F)(F)C(F)F
inactive: [14] | [15] | [16] | [17]
